12-LOX inh: Primary qHTS assay for inhibitors of human arachidonate 12S-lipoxygenase (ALOX12): Round 2 | Polyunsaturated fatty acid lipoxygenase ALOX12 (Homo sapiens), P18054 | purified 12hLO, xylenol orange hydroperoxide absorbance | Potency, µM (doses to about 108 µM), without a hit: at the top dose activity change, negative = inhibition, usual class: inhibitors | 1.1% of 580,000 active | AID 1671190, 2021; also: potency is read from the fitted curve at half-maximal effect; % is scaled to controls: 0 for no effect and ±100 for the full control effect
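Purified human 12hLO (150 nM final) in 25 mM Hepes, 0.01% Triton X-100, pH 7.0 was preincubated 15 min at room temperature with compound. Then 40 uM arachidonic acid was added, 30 min. Hydroperoxide was read by Fe-XO absorbance ratio 573/405 nm.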
Vif-A3F inh: qHTS for Inhibitors of Vif-A3F Interactions: qHTS; HeLa A3F-eYFP + Vif (tagged APOBEC3F with the HIV-1 protein that degrades it), YFP fluorescence increase; Potency, µM (titrated, usually from 46.1 µM), inactives show at the top dose activity, negative = active; 0.2% of 390,000 active; also: potency is read from the fitted curve at half-maximal effect; % of control where 0% means no effect; nearly all actives have a fitted effect of over 65% in size
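HeLa cells stably expressing Vif plus C-terminally eYFP-tagged A3F were seeded, incubated overnight at 37 deg C, dosed with compound, incubated overnight again at 37 deg C. Yellow fluorescence (Ex 488/Em 500-530) reported blocked Vif-mediated A3F-eYFP degradation.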
ASM inhibitor: Inhibitors of Secretory Acid Sphingomyelinase (S-ASM): qHTS; Potency, µM (titrated, usually from 57.5 µM), inactives show at the top dose activity change, negative = inhibition, actives largely listed as inhibitors; 0.006% of 340,000 active; placental ASM, HMU-PC fluorogenic substrate, 60 min; Sphingomyelin phosphodiesterase (Homo sapiens), P17405; also: potency is read from the fitted curve at half-maximal effect
Target sequence (P17405 47-631 limits assumed): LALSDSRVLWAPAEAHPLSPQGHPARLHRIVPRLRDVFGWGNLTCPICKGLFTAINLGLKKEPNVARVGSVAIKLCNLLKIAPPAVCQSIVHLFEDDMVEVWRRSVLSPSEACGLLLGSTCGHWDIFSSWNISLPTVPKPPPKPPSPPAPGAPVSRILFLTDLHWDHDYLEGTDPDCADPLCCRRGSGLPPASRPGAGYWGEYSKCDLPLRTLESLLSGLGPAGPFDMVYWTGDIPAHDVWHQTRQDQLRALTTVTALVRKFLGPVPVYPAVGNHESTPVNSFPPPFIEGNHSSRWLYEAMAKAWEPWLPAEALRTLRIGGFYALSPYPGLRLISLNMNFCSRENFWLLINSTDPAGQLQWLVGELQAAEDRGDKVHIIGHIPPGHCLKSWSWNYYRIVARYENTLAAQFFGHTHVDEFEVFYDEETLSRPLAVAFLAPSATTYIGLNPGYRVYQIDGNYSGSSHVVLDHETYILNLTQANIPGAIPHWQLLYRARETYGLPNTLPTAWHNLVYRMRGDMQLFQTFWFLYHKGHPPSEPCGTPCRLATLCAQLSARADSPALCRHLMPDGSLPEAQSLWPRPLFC
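Fluorescence read-out (Ex 386 nm, Em 447 nm) after stopping the reaction at pH 10. Enzyme: ASM from human placenta; substrate HMU-PC0, 9 uM final; 60 min, 37 °C. Compound preincubation 10 min, ambient temperature.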
Akt phos inh: HTS Assay for Inhibitors of Akt Phophorylation: Primary Screen; Neuro2A IGF-stimulated pAkt S473 HTRF, 20 min; hits give low values; activity change, % for hits at 50 µM; 0.32% of 360,000 active; AID 651550, 2012; in the data active = activity change below about -80%; inconclusive = mostly about -51% to -80%; also: % is scaled to controls: 0 for no effect and ±100 for the full control effect
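Neuro2A cells in DMEM with 0.5% FBS, overnight at 37 deg C, given compound at single 50 µM final, then IGF (6 nM final) for 20 min at 37 deg C. Lysed; phospho-Akt Ser473 by HTRF after 24 h, 665/615 ratio.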
TSG101-PTAP inh: qHTS Assay for Iinhibitors of HIV-1 Budding by Blocking the Interaction of PTAP/TSG101. Tumor susceptibility gene 101 protein (Homo sapiens), Q99816. Fluorescence polarization, FITC-PTAP peptide / Tsg101 binding. Potency, µM (doses to about 115 µM), inactives show at the top dose activity change, negative = inhibition, actives largely listed as inhibitors. 340,000 tested, under 10 active; active = well fitted inhibition curve with a large enough effect in the main read-out, with a control signal flat, not every such curve was filed as active; inconclusive = small, poorly fitted or top-dose-only effect, or effect the other way, or a change in a side signal; inactive = no such curve, though single readings can be large or run the other way; also: potency is read from the fitted curve at half-maximal effect; % of control where 0% means no effect
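Compounds were pin-transferred onto Tsg101 binding domain (10 uM final) in HEPES pH 7.5 buffer, then FITC-PTAP peptide was added at 50 nM final. After 20 min at RT, polarization reported peptide displacement across a qHTS concentration series.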
Vif-APOBEC3G blk: qHTS for Inhibitors of Vif-A3G Interactions: qHTS. DNA dC->dU-editing enzyme APOBEC-3G (Homo sapiens), Q9HC16. HeLa A3G-eYFP + Vif (tagged APOBEC3G with the HIV-1 protein that degrades it), YFP fluorescence, overnight. Potency, µM (highest dose often 46.1 µM), for inactives: at the highest dose activity, negative = active, hits mostly inhibitors. 0.076% of 410,000 active. AID 602310, 2012; also: potency is read from the fitted curve at half-maximal effect; % is scaled to controls: 0 for no effect and ±100 for the full control effect; nearly all actives have a fitted effect of over 60% in size
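Read-out is eYFP fluorescence (Ex 488/Em 500-530) from Vif-expressing HeLa A3G-eYFP cells; more signal means A3G escaped Vif-mediated degradation. Cells plated overnight, compound pinned in, incubated overnight at 37 deg C.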
The depositor's hits bear a star; i = inactive; ? = inconclusive; . = no result shown; [ ] = another dose, or the depositor's remark. Sampled rows, rich in hits. Any-hit rate of the full collection: about 1.4%. Unless noted, calls follow the shape of the dose curve; as a rule, active = well fitted curve in the direction sought with a large enough effect; inconclusive = small, poorly fitted or top-dose-only effect, or another doubt; inactive = no such curve, though single readings can be large; an effect the other way counts as inactive or inconclusive.

SMILES | 12-LOX inh | Vif-A3F inh | ASM inhibitor | Akt phos inh | TSG101-PTAP inh | Vif-APOBEC3G blk
COc1ccc(Cn2c(=S)[nH]c3ccccc32)cc1 | 45µM* | 23% | -1% | i | -1% | -13%
Cc1ccc(CNC(=S)Nc2ccccc2Cl)cc1 | 45µM* | . | . | . | . | .
CC(C)COc1ccc(S(=O)(=O)NNC(=O)c2cc3ccccc3o2)cc1 | 22µM* | -9% | -11% | i | -9% | 1%
O=C(NCCNc1ncccn1)NCc1ccccc1 | 54% | . | . | . | . | .
Cc1ccc(NC(=O)COC(=O)C2CCC(=O)N2)c(S(=O)(=O)N2CCOCC2)c1 (stereo unspecified) | 13% | -3% | 8% | -114%* | -9% | 3%
FC(F)(F)c1ccc2c(c1)nc1n2[C@@H](CNCc2c[nH]c3ccccc23)COC1 | -29%[176 µM] | . | . | . | . | .
O=C1c2cccc3c(N4CCCCC4)ccc(c23)C(=O)N1c1ccc(O)cc1 | -10% | ? | -8% | i | ? | 7.9µM*
COc1ccc2cc(C(=O)N3CCC4(CC3)CC(C(=O)N3CCOCC3)N(C)C4)[nH]c2c1 (stereo unspecified) | 8% | . | . | . | . | .
O=C(CSc1n[nH]c(-c2ccc(Br)cc2)n1)c1cc(F)ccc1F | 32µM* | . | . | . | . | .
CCN(CC)c1ccc2cc(C(N)=O)c(=N)oc2c1 | 9% | 11µM* | i | i | ? | ?
O=C(Nc1ccc(-c2nc3ccccc3s2)cc1)C1CCN(C(=O)c2cccs2)CC1 | -9% | . | . | . | . | .
Cc1ccc(CCC2CCN(C(=O)c3cccc(C#N)c3)CC2)cc1 | 26% | . | . | . | . | .
CCCOc1ccc(C(=O)NNC(=S)NC(=O)c2ccccc2)cc1 | 35µM* | -9% | -8% | i | -5% | -1%
CCCCOc1ccc(NC(=O)c2ccc(Cl)cc2)c2cccnc12 | -27% | . | . | . | . | .
CN(C)CCCN=c1c2ccccc2n(C)c2[nH]c(=O)n(C)c(=O)c12 | 22µM* | . | . | . | . | .
Cc1ccc(C(=O)Nc2ccc(Cl)c(C(F)(F)F)c2)cc1Cl | -1% | . | . | . | . | .
N#Cc1ccc(CSc2ccccc2C(=O)Nc2ccc3c(c2)OCO3)cc1 | 28µM* | . | . | . | . | .
Cc1cc(C)cc(NC(=S)NCCc2ccccc2)c1 | 45% | . | . | . | . | .
CN(CC(=O)Nc1cccc(F)c1)C(=O)C1CCN(c2ccc(C#N)cn2)CC1 | 27% | . | . | . | . | .
COC(=O)/C(C#N)=C\c1cn[nH]c1C(C)(C)C | -12% | . | . | . | . | .
Cc1cc(Br)cn2c(Cc3cccc(Cl)c3)c(-c3ccco3)nc12 | ? | . | . | i | . | .
COc1ccccc1N1CCN(C(=O)Cn2c(=O)[nH]c3ccccc3c2=O)CC1 | -16% | . | . | . | . | .
CCN(CC)c1nc2c(c(=O)n(C)c(=O)n2C)n1C(C)C | 9% | . | . | . | . | .
CCOc1ccc2c(c1)[N+](C)(C)C(C)(C)C=C2C | ? | 9% | -3% | i | 0% | 4%
COc1cc(NC(=S)Nc2ncccc2C)cc(OC)c1OC | 16µM* | 7% | -1% | i | -1% | 1%
Cc1ccc(OCC(=O)Nc2ccc(S(=O)(=O)N(C)C3CCN(C)CC3)cc2)c(C)c1 | 35µM* | 1% | -2% | i | -2% | -4%
Cc1cc(C)cc(NC(=O)COC(=O)c2cccc(S(=O)(=O)N3CCc4ccccc43)c2)c1 | -14% | . | . | . | . | .
